Read-out in one experiment: CD69, CD69 (gene 969)
The experiment can be described thus: BSK_SAg_CD69: BioMAP Diversity Plus: SAg Assay for CD69 Biomarker Activity (AID 2283089).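 As to AC50: cell surface CD69 protein quantified by ELISA with fluorescence detection.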 As to conditions: primary human HUVEC with PBMC; actives raise or lower the signal. A digest of the protocol:
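Endothelial/PBMC co-culture; chemical added; 24 h incubation; CD69 ELISA with fluorescence detection; bidirectional fit vs DMSO.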

Read-out in experiment [1]: Monocyte Chemoattractant Protein-1 (MCP1), CCL2 (gene 6347)
The experiment can be described thus: BSK_SAg_MCP1: BioMAP Diversity Plus: SAg Assay for Monocyte Chemoattractant Protein-1 (MCP1) Biomarker Activity (AID 2283090). The following applies: primary human HUVEC with PBMC; actives raise or lower the signal. In a few lines:
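MCP-1 levels in the endothelial–PBMC SAg co-culture were quantified by ELISA at 24 h post-dosing; both increases and decreases versus DMSO scored. Cytotoxicity monitored by SRB total protein in parallel cultures.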

Read-out in experiment [2]: E-selectin (Homo sapiens) (UniProt P16581)
Nature of the experiment: BSK_SAg_Eselectin: BioMAP Diversity Plus: SAg Assay for Eselectin Biomarker Activity (AID 2283091). As to conditions: primary human HUVEC with PBMC; actives raise or lower the signal. A digest of the protocol:
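Cell-surface E-selectin is read by ELISA at 24 h in the SAg co-culture of HUVEC and PBMC. Curves are fitted in both directions relative to DMSO. Parallel SRB total-protein staining tracks overt toxicity.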

Read-out in experiment [3]: Monokine induced gamma interferon (MIG), CXCL9 (gene 4283)
The experiment can be described thus: BSK_SAg_MIG: BioMAP Diversity Plus: SAg Assay for Monokine induced gamma interferon (MIG) Biomarker Activity (AID 2283092). The following applies: primary human HUVEC with PBMC; actives raise or lower the signal. A digest of the protocol: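 Measures CXCL9 protein by ELISA in a human vascular primary-cell co-culture (umbilical vein endothelium with PBMC) 24 h after chemical addition. Activity is scored up or down from the DMSO control.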

Experiment [4] is described as follows: BSK_SAg_PBMCCytotoxicity: PBMC Cytotoxicity Assessment in the BioMAP Diversity Plus: SAg Assay (AID 2283093).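 Also: PBMC viability measured as Alamar Blue reduction fluorescence at 546/580 nm; fitted both ways against DMSO so a hit may be loss or gain of signal.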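 As to AC50: PBMC superantigen activated with SEB plus TSST-1 one hour after compound addition.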 The following applies: primary human HUVEC with PBMC. A digest of the protocol: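 Compound added to 75,000 PBMC/well for 1 h; SEB and TSST-1 then added at 20 ng/mL final each; 90 h incubation; Alamar Blue 6 h; read 546/580 nm ex/em. Activity fitted bidirectionally relative to DMSO baseline.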

Read-out in experiment [5]: Interleukin-8 (IL8), CXCL8 (gene 3576)
Nature of the experiment: BSK_SAg_IL8: BioMAP Diversity Plus: SAg Assay for Interleukin-8 (IL8) Biomarker Activity (AID 2283094). The following applies: primary human HUVEC with PBMC; actives raise or lower the signal. A digest of the protocol:
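In this co-culture of human umbilical vein endothelium with peripheral blood mononuclear cells, IL-8 is assayed by ELISA at 24 h. DMSO serves as baseline for bidirectional curve fitting.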

The nature of experiment [6]: BSK_SAg_SRB: Viability Assessment in the BioMAP Diversity Plus: SAg Assay (AID 2283096).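 Also: cells read one day after compound addition; hits may be either gain or loss of signal compared with DMSO.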 As to conditions: primary human HUVEC with PBMC. In a few lines:
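Total protein by sulforhodamine B staining, 24 h after dosing, in HUVEC–PBMC co-culture; DMSO-referenced bidirectional fitting.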

Experiment [7] deals with human CYP19A1, CYP19A1 (gene 1588) (UniProt P11511). The experiment can be described thus: NVS_ADME_hCYP19A1: NovaScreen (NVS) CYP450-related Enzyme Activity (ADME) Assay for human CYP19A1 (AID 2283098; active = hit-call score of the fitted dose curve at least 0.9, where 1 is the maximum). A digest of the protocol: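 Biochem, cell-free; recombinant enzyme + specific substrate; fluorescence intensity at 0.5 h post-dose; 10 uM duplicate primary, conc. series for actives; acetonitrile = negative control/baseline; positive and negative controls on every plate.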
Chain of human CYP19A1, CYP19A1 (gene 1588) (P11511 whole entry, looked up): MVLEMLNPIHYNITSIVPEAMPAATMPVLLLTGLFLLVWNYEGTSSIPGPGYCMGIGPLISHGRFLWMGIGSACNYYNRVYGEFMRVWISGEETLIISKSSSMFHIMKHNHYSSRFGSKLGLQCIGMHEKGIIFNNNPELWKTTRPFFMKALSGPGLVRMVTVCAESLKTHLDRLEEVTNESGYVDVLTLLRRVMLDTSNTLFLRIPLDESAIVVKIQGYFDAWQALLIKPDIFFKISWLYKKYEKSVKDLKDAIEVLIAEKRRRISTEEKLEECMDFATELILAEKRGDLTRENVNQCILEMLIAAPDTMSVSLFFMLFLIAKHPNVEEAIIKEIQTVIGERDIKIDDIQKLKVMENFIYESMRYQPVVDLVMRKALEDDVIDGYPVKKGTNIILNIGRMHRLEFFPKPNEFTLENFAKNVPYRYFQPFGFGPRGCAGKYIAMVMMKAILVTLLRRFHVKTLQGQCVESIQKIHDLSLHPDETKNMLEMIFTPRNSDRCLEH

The target in experiment [8] is human CYP2A6, CYP2A6 (gene 1548) (UniProt P11509). The experiment can be described thus: NVS_ADME_hCYP2A6: NovaScreen (NVS) CYP450-related Enzyme Activity (ADME) Assay for human CYP2A6 (AID 2283099; active = hit-call score of the fitted dose curve at least 0.9, where 1 is the maximum). A digest of the protocol:
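Compounds screened at 10 uM (duplicate) and, if active, titrated to a 20 uM top concentration against insect-cell-expressed CYP2A6. Loss of fluorescent product signal after 0.5 h, relative to acetonitrile baseline, indicates inhibition.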

For experiment [9], the target named is human CYP1A1, CYP1A1 (gene 1543) (UniProt P04798). Nature of the experiment: NVS_ADME_hCYP1A1: NovaScreen (NVS) CYP450-related Enzyme Activity (ADME) Assay for human CYP1A1 (AID 2283100; active = hit-call score of the fitted dose curve at least 0.9, where 1 is the maximum). A digest of the protocol:
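Chemicals were first tested in duplicate at 10 uM, and those passing a 30% inhibition threshold were rerun as concentration series topping at 20 uM. Fluorescence read-out of recombinant enzyme turnover after 1 h, relative to acetonitrile.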

The target of experiment [10] is human CYP2B6, CYP2B6 (gene 1555) (UniProt P20813). The experiment can be described thus: NVS_ADME_hCYP2B6: NovaScreen (NVS) CYP450-related Enzyme Activity (ADME) Assay for human CYP2B6 (AID 2283101; active = hit-call score of the fitted dose curve at least 0.9, where 1 is the maximum). In a few lines:
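Recombinant protein, specific fluorescent substrate, read at 1 h post-dosing. Primary: single 10 uM, duplicate; follow-up: concentration series. Activity = signal loss vs acetonitrile baseline, with positive and negative controls on every plate.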

Experiment [11] addresses human CYP2C8, CYP2C8 (gene 1558) (UniProt P10632). Nature of the experiment: NVS_ADME_hCYP2C8: NovaScreen (NVS) CYP450-related Enzyme Activity (ADME) Assay for human CYP2C8 (AID 2283104). A digest of the protocol:
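Recombinant human CYP2C8 with fluorogenic substrate, 0.5 h, fluorescence intensity; signal loss fitted versus acetonitrile. Screened in duplicate at 10 uM, then actives run in concentration-response up to 20 uM.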

In experiment [12] the target is human CYP2J2, CYP2J2 (gene 1573) (UniProt P51589). The experiment can be described thus: NVS_ADME_hCYP2J2: NovaScreen (NVS) CYP450-related Enzyme Activity (ADME) Assay for human CYP2J2 (AID 2283106; active = hit-call score of the fitted dose curve at least 0.9, where 1 is the maximum). In a few lines: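 Cell-free assay of recombinant CYP2J2 with a fluorogenic substrate, read 1 h after dosing; loss of signal versus acetonitrile. Primary screen at 10 uM in duplicate, then concentration-response up to 20 uM for chemicals passing threshold (e.g., 30% inhibition).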

In experiment [13] the target is human CYP2D6, CYP2D6 (gene 1565) (UniProt P10635). The experiment can be described thus: NVS_ADME_hCYP2D6: NovaScreen (NVS) CYP450-related Enzyme Activity (ADME) Assay for human CYP2D6 (AID 2283107; active = hit-call score of the fitted dose curve at least 0.9, where 1 is the maximum). In a few lines: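 Fluorescence readout of recombinant CYP2D6 (insect-cell derived) activity after 1 h incubation with test chemical. Acetonitrile served as baseline, loss-of-signal direction. Single-concentration duplicate screening at 10 uM preceded concentration-response retesting.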
Chain of human CYP2D6, CYP2D6 (gene 1565) (P10635 whole entry, looked up): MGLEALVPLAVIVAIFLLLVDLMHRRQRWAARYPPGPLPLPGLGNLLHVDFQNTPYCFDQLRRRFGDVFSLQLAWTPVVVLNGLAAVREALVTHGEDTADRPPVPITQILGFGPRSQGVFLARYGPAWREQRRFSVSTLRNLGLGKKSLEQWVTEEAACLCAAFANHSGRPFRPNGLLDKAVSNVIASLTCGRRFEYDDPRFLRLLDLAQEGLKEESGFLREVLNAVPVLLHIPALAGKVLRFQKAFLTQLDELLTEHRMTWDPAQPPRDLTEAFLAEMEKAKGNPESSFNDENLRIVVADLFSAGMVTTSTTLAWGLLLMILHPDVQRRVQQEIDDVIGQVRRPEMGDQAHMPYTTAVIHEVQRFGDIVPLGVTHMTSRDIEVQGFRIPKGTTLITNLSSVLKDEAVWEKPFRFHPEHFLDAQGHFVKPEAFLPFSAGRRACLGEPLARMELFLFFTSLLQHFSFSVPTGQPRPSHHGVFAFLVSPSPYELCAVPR

For experiment [14], the target named is human CYP2C9, CYP2C9 (gene 1559) (UniProt P11712). The experiment can be described thus: NVS_ADME_hCYP2C9: NovaScreen (NVS) CYP450-related Enzyme Activity (ADME) Assay for human CYP2C9 (AID 2283108; active = hit-call score of the fitted dose curve at least 0.9, where 1 is the maximum). In a few lines:
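Fluorescence readout of CYP2C9 activity (SF9-expressed human enzyme) at 0.75 h. The primary screen used 10 uM in duplicate, with concentration-response follow-up for actives; acetonitrile was the negative control.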

For experiment [15], the target named is Cytochrome P450 2C19 (Homo sapiens) (UniProt P33261). Nature of the experiment: NVS_ADME_hCYP2C19: NovaScreen (NVS) CYP450-related Enzyme Activity (ADME) Assay for human CYP2C19 (AID 2283113; active = hit-call score of the fitted dose curve at least 0.9, where 1 is the maximum;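 as to AC50: potency for inhibition seen as loss of fluorescent signal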). In a few lines:
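Compounds first screened in duplicate at 10 uM, then confirmed in concentration series. Insect-cell-expressed human CYP2C19 turned over a fluorogenic substrate, and fluorescence was read after 1 h. Inhibition taken as signal loss relative to acetonitrile.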

Experiment [16] concerns the target Cytochrome P450 3A4 (Homo sapiens) (UniProt P08684). Nature of the experiment: NVS_ADME_hCYP3A4: NovaScreen (NVS) CYP450-related Enzyme Activity (ADME) Assay for human CYP3A4 (AID 2283110; active = hit-call score of the fitted dose curve at least 0.9, where 1 is the maximum). In a few lines: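 Compounds were first screened in duplicate at 10 uM against recombinant CYP3A4 produced in insect cells, then actives were run in concentration series. Enzyme activity was measured by fluorescence after 0.33 hour, with acetonitrile as baseline.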

Each structure is given as a SMILES string. Where “and” joins values, the source holds several entries; their conditions need not be identical. Equal entries are not always repeated. Inconclusive results are not listed. Calls of active or inactive are those of the source. The calls were made as follows, unless noted: active = hit-call score of the fitted dose curve at least 0.9, where 1 is the maximum; inactive = score below 0.9.

Chain of E-selectin (Homo sapiens) (P16581 whole entry, looked up): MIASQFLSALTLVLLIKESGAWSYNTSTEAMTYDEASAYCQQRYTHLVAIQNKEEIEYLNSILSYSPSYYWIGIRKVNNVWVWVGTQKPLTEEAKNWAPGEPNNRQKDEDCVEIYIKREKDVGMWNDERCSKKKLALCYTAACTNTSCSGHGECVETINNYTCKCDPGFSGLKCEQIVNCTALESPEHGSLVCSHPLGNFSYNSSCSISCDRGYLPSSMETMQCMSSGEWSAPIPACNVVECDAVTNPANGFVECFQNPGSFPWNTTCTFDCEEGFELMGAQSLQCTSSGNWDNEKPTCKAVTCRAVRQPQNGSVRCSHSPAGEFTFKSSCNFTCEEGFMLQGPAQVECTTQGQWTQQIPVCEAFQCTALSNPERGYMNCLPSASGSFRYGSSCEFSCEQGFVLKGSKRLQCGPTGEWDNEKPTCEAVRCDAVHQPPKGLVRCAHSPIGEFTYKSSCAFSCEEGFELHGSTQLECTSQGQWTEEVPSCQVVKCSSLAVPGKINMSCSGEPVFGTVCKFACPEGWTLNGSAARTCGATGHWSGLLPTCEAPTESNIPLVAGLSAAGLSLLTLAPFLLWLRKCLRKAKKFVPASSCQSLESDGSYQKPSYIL
Chain of human CYP1A1, CYP1A1 (gene 1543) (P04798 whole entry, looked up): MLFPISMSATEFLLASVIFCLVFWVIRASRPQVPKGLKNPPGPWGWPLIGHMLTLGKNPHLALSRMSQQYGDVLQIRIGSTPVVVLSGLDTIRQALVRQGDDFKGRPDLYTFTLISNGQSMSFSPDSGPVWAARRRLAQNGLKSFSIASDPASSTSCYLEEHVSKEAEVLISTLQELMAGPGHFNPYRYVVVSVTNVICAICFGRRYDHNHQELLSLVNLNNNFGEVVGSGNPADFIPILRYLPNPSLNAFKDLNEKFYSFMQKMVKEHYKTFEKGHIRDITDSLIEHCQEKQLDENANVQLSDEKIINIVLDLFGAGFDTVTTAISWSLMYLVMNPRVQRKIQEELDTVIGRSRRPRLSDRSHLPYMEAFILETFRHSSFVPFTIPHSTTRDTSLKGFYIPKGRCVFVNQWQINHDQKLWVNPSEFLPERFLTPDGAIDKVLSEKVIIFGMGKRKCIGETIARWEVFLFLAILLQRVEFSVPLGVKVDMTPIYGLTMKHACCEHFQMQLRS
Chain of human CYP2C9, CYP2C9 (gene 1559) (P11712 whole entry, looked up): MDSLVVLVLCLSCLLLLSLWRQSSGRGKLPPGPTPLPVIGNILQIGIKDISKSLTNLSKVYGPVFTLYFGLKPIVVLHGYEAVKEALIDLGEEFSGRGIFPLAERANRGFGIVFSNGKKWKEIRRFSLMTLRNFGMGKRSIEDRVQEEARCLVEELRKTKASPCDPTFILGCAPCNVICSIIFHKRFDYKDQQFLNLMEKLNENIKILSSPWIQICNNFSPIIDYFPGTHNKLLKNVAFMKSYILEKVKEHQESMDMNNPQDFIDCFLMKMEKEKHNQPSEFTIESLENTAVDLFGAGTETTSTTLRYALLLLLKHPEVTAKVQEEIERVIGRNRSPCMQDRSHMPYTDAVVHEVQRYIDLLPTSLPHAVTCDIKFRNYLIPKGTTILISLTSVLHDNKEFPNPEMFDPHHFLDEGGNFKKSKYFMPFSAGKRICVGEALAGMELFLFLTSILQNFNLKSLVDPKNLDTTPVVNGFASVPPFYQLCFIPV
Chain of human CYP2B6, CYP2B6 (gene 1555) (P20813 whole entry, looked up): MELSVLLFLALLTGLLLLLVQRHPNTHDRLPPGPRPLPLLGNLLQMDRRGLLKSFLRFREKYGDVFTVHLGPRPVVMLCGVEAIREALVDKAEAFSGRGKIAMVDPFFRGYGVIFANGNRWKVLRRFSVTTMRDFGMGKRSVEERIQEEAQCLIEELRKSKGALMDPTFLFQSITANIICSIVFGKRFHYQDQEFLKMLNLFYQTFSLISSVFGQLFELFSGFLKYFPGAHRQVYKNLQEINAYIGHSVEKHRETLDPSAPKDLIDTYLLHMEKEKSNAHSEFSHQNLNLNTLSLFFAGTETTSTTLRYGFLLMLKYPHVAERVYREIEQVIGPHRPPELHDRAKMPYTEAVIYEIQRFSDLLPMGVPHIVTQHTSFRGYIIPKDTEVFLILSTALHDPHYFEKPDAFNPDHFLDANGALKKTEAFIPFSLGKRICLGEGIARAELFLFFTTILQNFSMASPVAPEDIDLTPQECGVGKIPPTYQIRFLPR
Chain of Cytochrome P450 3A4 (Homo sapiens) (P08684 whole entry, looked up): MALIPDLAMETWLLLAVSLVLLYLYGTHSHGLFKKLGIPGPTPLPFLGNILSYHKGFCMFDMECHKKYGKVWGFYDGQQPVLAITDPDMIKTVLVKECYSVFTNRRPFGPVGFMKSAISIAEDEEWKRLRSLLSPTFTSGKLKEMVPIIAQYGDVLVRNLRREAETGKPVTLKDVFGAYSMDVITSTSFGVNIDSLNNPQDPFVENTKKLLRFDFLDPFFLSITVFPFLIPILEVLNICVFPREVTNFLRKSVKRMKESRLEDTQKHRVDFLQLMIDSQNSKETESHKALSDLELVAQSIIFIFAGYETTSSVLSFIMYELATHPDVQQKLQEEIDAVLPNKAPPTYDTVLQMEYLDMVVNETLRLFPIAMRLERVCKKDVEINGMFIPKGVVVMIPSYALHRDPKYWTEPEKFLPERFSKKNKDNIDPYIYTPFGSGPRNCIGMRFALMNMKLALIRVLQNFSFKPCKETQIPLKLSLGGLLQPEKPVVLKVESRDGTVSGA
Chain of human CYP2C8, CYP2C8 (gene 1558) (P10632 whole entry, looked up): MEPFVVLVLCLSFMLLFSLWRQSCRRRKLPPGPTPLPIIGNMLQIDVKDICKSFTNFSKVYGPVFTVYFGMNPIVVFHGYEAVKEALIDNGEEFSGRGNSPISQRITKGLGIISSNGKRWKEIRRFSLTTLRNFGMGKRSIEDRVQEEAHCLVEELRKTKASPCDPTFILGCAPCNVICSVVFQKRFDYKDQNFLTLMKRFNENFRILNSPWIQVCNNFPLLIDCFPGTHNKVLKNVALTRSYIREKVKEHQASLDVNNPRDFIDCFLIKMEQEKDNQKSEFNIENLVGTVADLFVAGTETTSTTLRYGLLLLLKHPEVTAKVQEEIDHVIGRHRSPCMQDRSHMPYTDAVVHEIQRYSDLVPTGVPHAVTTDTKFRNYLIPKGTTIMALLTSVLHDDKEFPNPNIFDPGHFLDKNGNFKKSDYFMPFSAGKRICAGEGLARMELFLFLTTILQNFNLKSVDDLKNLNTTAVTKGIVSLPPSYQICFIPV
Chain of human CYP2A6, CYP2A6 (gene 1548) (P11509 whole entry, looked up): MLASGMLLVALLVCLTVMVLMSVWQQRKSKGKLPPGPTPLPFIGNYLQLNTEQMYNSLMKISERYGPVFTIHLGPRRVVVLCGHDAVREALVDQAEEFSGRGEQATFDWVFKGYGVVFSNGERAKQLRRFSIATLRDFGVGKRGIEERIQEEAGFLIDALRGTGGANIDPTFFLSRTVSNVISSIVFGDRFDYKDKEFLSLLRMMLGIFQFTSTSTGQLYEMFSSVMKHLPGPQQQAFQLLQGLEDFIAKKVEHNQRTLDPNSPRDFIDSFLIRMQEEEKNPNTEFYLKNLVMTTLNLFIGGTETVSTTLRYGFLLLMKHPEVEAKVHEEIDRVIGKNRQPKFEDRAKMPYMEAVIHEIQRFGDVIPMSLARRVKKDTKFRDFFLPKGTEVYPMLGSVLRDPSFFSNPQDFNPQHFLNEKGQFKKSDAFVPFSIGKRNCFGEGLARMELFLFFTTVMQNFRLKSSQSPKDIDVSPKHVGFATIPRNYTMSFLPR

What is called AC50 is the midpoint of the concentration-response curve, whichever way the signal moves. For `CCOC(=O)CC(SP(=S)(OC)OC)C(=O)OCC` (stereo not given), the outcome with CD69, CD69 (gene 969) is “inactive”; in [1] it was “inactive”; in experiment [2], “inactive”; in [3] it was “inactive”; in experiment [4], “inactive”; in experiment [5], “inactive”. Also, the outcome in experiment [6], in [7] and in experiment [11] was inactive. Also, the AC50 was 1.98 µM (active) in experiment [8]; 2.87 µM (active) in experiment [9]; 0.899 µM (active) in experiment [10]; 0.369 µM (active) in [12]; 4.68 µM (active) in experiment [13]; 0.752 µM (active) in experiment [14]. Moreover, the half-maximal activity concentration (AC50) in experiment [15] was 32 nM (active).
Regarding `CCCCNC(=O)OCC#CI`, the AC50 is 21.9 µM (active) and 15.5 µM (active) with CD69, CD69 (gene 969); 29.2 µM (active) and 26.1 µM (active) in [1]; 25 µM (active) and 22.7 µM (active) in experiment [2]; 35.1 µM (active) and 36.5 µM (active) in experiment [3]; 7.02 µM (active) and 7.09 µM (active) in experiment [4]; 22.1 µM (active) and 14.7 µM (active) in experiment [5]. For the same compound, the concentration at half-maximal activity (AC50) in [6] was 28.6 µM (active); in experiment [15], 1.81 µM (active) and 2.46 µM (active).
Turning to `N#CC(CCc1ccc(Cl)cc1)(Cn1cncn1)c1ccccc1` (stereo not given), the outcome with CD69, CD69 (gene 969) was “inactive”; in experiment [1], “inactive”; in [2], “inactive”; in experiment [3], “inactive”; in [4], “inactive”; in experiment [5], “inactive”. The result in experiment [6], in experiment [7] and in [9] was inactive. Moreover, the AC50 in experiment [10] was 0.429 µM (active); in experiment [14] it was 1.14 µM (active); in experiment [16], 4.35 µM (active); in [15], 191 nM (active).
On to `O=C(O)c1nc(Cl)ccc1Cl`, for which the outcome with CD69, CD69 (gene 969) is “inactive”; in experiment [1], “inactive”; in [2], “inactive”; in [3] it was “inactive”; in experiment [4] it was “inactive”; in experiment [5], “inactive”. Further, the outcome in experiment [6], in experiment [16] and in experiment [15] was inactive.
Turning to `CCOC(=O)C(Cl)Cc1cc(-n2nc(C)n(C(F)F)c2=O)c(F)cc1Cl` (stereo not given), the outcome with CD69, CD69 (gene 969) is “inactive”; in experiment [1] it was “inactive”; in experiment [2], “inactive”; in experiment [3], “inactive”; in experiment [4], “inactive”; in [5] it was “inactive”. The result in experiment [6] was inactive. In addition, the AC50 in experiment [9] was 5.46 µM (active); in experiment [15] it was 10000 nM (active).
For the compound `CNC(=S)S`, the outcome is “inactive” in the experiment with CD69, CD69 (gene 969); “inactive” in [1]; “inactive” in experiment [3]; “inactive” in experiment [5]; “inactive” in experiment [7]; “inactive” in [14]. Moreover, the AC50 in [2] was 27.5 µM (active); in [4], 14.7 µM (active); in experiment [6], 23.3 µM (active); in experiment [15] it was 7580 nM (active).
